# Measurements from PubChem BioAssay (EPA / NIEHS).
# Inconclusive results are not listed. Active and inactive are the calls of the source. The calls were made as follows, unless noted: active = hit-call score of the fitted dose curve at least 0.9, where 1 is the maximum; inconclusive = response in the unintended direction; inactive = score below 0.9.
# What was measured:
# [1] = CCTE_Shafer_MEA_acute_synchrony_index: CCTE's Neural Acute Assay for Synchrony, Shafer Lab (AID 2284027; active = hit-call score of the fitted dose curve at least 0.9, where 1 is the maximum; inactive = score below 0.9;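 also: network synchrony index of spontaneous spiking in primary rat cortical neurons on MEAs; fitted for loss of signal so actives lower synchrony relative to DMSO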)
# Procedure, shortened: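 Spontaneous firing of mature rat cortical networks is captured extracellularly on microelectrode arrays at 37 C, with wells needing ≥10 active electrodes. Each compound (0.03-40 uM) is judged by the change in synchrony index from baseline over 40 min.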
# [2] = CCTE_Shafer_MEA_acute_AB: CCTE's Alamar Blue Assay for Cytotoxicity in the Neural Acute Assay, Shafer Lab (AID 2284069);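 also: active compounds lower the viability signal compared with DMSO wells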
# Procedure, shortened: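 Metabolic activity in chemically exposed rat cortical neurons (MEA cultures, day 13/15 post-plating) measured via CellTiter Blue resazurin reduction, 544/590 nm fluorescence; fitted relative to DMSO, with signal loss indicating reduced viability.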
# [3] = CCTE_Shafer_MEA_acute_LDH: CCTE's Lactate Dehydrogenase Assay for Cytotoxicity in the Neural Acute Assay, Shafer Lab (AID 2284086);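 also: active means LDH release rises above DMSO vehicle level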
# Procedure, shortened: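 Released lactate dehydrogenase, read at 490 nm, indicated cytotoxicity after acute 40-min compound treatment of rat cortical neuron networks grown on 48-well MEA plates.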
# [4] = target: rat Gamma-Aminobutyric Acid Type A Receptor BDZ, alpha 6 site (GABARa6), Gabra6 (gene 29708) (UniProt P30191); test: NVS_LGIC_rGABARa6: NovaScreen (NVS) Ligand-Gated Ion Channel Assay for rat Gamma-Aminobutyric Acid Type A Receptor BDZ, alpha 6 site (GABARa6) (AID 2283339)
# Procedure, shortened: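 Rat cerebellar membranes; radioligand binding, filtration and scintillation counting, read 1 h after dosing. Single-concentration duplicate screen at 25 uM, then concentration-response up to 50 uM for actives; loss of signal fitted versus DMSO baseline.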
# [5] = target: human CYP2C8, CYP2C8 (gene 1558) (UniProt P10632); test: NVS_ADME_hCYP2C8: NovaScreen (NVS) CYP450-related Enzyme Activity (ADME) Assay for human CYP2C8 (AID 2283104; active = hit-call score of the fitted dose curve at least 0.9, where 1 is the maximum; inactive = score below 0.9)
# Procedure, shortened: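 Recombinant human CYP2C8 with fluorogenic substrate, 0.5 h, fluorescence intensity; signal loss fitted versus acetonitrile. Screened in duplicate at 10 uM, then actives run in concentration-response up to 20 uM.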
# [6] = target: human Neonicotinoid receptor (NNR), CHRNA2 (gene 1135) (UniProt Q15822); test: NVS_LGIC_hNNR_NBungSens: NovaScreen (NVS) Ligand-Gated Ion Channel Assay for human Neonicotinoid receptor (NNR) (AID 2283313)
# Procedure, shortened: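 Radioligand displacement on human neuroblastoma membranes, 2 h, filter-based scintillation counting. Primary screen in duplicate at 25 uM; chemicals passing threshold (e.g. 30% inhibition) run singleton concentration-response to 50 uM; loss of binding fitted versus DMSO.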
# [7] = target: human Androgen Receptor (AR), AR (gene 367) (UniProt P10275); test: ATG_hAR_XSP1: Attagene TRANS-FACTORIAL Multi-Species (XSP1) HepG2 Assay for human Androgen Receptor (AR) (AID 2283785)
# Description: ATG_XSP1_multi-species_TRANS is a cell-based, multiplexed assay created by modifying the existing Attagene TRANS-FACTORIAL system to include a panel of nuclear receptors from some or all the following species: human (Homo sapiens), mouse (Mus musculus), frog (Xenopus laevis), zebrafish (Danio rerio), chicken (Gallus gallus), and turtle (Chrysemys picta). The ECOTOX-FACTORIAL format uses HepG2, a human liver cell line, with measurements taken at 24 hours after chemical dosing in a 24-well plate. Xsp1 included 3 nM 6-alpha-fluorotestosterone to partially stimulate the androgen receptor.ATG_hAR_XSP1 is one of 29 assay components measured or calculated from the ATG_XSP1_multi-species_TRANS assay. It is designed to make measurements of mRNA induction, a form of inducible reporter, as detected with fluorescence intensity signals by Reverse transcription polymerase chain reaction (RT-PCR) and Capillary electrophoresis technology.The assay endpoint ATG_hAR_XSP1 was analyzed in the positive analysis fitting direction relative to DMSO as the negative control and baseline of activity. […] Furthermore, this assay endpoint can be referred to as a primary readout, because this assay has produced multiple assay endpoints where this one serves a reporter gene function. […]
# [8] = target: human Caspase 2 (CASP2), CASP2 (gene 835) (UniProt P42575); test: NVS_ENZ_hCASP2: NovaScreen (NVS) Enzymatic Assay for human Caspase 2 (CASP2) (AID 2283135)
# Procedure, shortened: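 E. coli-expressed enzyme in a cell-free protease assay, fluorescence read 1 h after dosing. Compounds at 25 uM in duplicate, with concentration-response up to 50 uM for hits; loss of signal against DMSO baseline.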
# PPP2CA (gene 5515) = PPP2CA (gene 5515) (UniProt P67775); test: NVS_ENZ_hPPP2CA: NovaScreen (NVS) Enzymatic Assay for human Protein Phosphatase 2 Aatalytic subunit Alpha (PPP2CA) (AID 2283199)
# Procedure, shortened: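 Recombinant human PPP2CA with fluorescent substrate; product separated from substrate by electrophoretic mobility shift, read 1.33 h after dosing. Duplicate single-point at 25 uM, then singleton concentration-response up to 50 uM; loss of signal versus DMSO.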
# [9] = Tanguay_ZF_120hpf_MUSC: Oregon State University Tanguay Lab 120 Hour Post-fertilization zebrafish Assay for Muscle Malformation (AID 2284401; active = hit-call score of the fitted dose curve at least 0.9, where 1 is the maximum; inactive = score below 0.9)
# Procedure, shortened: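 Dechorionated Tropical 5D wild-type zebrafish embryos exposed statically from 6 to 120 hpf at 28C, one per well, in 0.64% DMSO. Muscle malformation scored present/absent by brightfield microscopy at 120 hpf, fitted against DMSO.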
# Chain of human CYP2C8, CYP2C8 (gene 1558) (P10632 whole entry, looked up): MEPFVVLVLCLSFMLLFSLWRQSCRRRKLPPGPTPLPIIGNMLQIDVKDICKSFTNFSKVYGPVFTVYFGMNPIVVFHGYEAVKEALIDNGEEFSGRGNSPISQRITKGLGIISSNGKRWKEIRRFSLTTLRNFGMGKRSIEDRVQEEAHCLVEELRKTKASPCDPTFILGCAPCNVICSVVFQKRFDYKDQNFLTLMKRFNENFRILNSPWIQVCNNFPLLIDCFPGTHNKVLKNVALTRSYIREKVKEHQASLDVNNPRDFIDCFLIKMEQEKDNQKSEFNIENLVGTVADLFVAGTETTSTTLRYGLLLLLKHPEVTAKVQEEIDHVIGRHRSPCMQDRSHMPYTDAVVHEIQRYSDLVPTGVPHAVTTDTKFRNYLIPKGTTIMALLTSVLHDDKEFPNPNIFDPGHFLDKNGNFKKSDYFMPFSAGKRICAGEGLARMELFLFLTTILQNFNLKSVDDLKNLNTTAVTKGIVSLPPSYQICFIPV
# Chain of rat Gamma-Aminobutyric Acid Type A Receptor BDZ, alpha 6 site (GABARa6), Gabra6 (gene 29708) (P30191 whole entry, looked up): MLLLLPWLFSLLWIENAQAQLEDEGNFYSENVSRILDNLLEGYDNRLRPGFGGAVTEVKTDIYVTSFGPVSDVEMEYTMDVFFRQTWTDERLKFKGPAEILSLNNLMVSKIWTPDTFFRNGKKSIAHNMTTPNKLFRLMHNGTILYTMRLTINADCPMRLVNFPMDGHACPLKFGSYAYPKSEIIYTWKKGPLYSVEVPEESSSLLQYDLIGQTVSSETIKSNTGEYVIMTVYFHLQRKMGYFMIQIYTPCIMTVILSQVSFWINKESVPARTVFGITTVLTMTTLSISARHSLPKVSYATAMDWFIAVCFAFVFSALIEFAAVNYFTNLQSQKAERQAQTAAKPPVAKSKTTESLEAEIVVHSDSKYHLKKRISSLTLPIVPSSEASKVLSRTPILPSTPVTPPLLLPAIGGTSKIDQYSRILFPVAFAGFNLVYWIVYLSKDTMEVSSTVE
# Chain of PPP2CA (gene 5515) (P67775 whole entry, looked up): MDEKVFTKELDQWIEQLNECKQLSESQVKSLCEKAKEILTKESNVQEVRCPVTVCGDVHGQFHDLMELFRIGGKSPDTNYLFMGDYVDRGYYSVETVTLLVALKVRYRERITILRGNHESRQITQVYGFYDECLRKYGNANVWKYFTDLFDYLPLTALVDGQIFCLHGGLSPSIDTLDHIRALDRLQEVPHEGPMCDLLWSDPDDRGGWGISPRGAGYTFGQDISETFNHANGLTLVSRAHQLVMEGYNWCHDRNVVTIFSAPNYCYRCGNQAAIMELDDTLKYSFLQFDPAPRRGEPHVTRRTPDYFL
# Chain of human Caspase 2 (CASP2), CASP2 (gene 835) (P42575 whole entry, looked up): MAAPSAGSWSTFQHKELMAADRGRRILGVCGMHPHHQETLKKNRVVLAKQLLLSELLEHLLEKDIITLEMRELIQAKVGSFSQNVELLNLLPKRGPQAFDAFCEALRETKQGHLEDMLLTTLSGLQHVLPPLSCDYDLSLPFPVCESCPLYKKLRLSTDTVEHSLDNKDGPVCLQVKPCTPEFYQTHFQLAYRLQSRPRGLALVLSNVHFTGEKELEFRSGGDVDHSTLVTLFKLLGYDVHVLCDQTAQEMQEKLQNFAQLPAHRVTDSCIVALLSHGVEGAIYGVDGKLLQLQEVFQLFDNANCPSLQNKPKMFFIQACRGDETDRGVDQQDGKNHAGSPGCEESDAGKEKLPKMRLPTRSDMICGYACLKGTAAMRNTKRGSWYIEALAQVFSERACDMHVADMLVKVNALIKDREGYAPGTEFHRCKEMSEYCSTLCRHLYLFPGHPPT
# Chain of human Androgen Receptor (AR), AR (gene 367) (P10275 whole entry, looked up): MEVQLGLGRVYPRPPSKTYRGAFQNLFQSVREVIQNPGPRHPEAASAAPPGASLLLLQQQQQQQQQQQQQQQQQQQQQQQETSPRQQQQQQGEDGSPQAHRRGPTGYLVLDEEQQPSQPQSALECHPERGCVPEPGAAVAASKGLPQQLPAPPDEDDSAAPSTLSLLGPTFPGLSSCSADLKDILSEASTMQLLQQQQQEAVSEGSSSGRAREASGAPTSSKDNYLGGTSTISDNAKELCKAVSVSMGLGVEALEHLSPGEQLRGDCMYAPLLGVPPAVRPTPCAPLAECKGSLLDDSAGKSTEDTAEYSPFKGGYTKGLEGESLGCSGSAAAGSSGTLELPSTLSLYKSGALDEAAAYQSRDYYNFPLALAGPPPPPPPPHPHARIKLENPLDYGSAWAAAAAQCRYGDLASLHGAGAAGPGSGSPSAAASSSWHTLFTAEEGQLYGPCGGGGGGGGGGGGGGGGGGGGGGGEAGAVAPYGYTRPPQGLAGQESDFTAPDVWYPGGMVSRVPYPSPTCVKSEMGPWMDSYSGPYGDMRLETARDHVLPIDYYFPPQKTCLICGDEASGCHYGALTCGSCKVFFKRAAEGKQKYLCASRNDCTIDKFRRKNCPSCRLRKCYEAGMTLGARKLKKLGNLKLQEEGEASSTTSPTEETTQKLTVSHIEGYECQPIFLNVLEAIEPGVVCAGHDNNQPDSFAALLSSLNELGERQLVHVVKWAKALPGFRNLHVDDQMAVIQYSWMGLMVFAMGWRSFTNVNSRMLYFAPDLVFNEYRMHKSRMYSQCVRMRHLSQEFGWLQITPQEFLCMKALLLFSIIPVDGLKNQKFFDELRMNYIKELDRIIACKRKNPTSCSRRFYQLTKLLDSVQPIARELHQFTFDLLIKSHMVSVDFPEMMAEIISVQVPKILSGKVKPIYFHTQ
# Chain of human Neonicotinoid receptor (NNR), CHRNA2 (gene 1135) (Q15822 whole entry, looked up): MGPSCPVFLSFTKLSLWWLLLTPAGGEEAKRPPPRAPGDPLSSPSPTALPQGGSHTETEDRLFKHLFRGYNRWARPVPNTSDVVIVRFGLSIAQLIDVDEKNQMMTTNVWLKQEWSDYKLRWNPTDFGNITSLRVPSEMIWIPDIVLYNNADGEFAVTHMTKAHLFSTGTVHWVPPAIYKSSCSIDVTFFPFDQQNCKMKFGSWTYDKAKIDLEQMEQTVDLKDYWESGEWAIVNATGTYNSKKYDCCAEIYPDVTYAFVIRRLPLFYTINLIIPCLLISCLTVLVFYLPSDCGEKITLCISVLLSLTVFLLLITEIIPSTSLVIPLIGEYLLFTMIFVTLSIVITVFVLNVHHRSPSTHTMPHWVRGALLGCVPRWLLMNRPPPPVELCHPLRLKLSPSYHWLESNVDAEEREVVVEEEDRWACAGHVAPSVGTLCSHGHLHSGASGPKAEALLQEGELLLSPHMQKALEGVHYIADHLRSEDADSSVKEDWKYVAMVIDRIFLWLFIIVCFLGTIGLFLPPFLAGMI
smiles,measurement,setting,value
O=c1c2ccccc2c(=O)c2c1cc(Cl)c1[nH]c3c([nH]c12)c(Cl)cc1c(=O)c2ccccc2c(=O)c13,outcome,[1],inactive
same,outcome,[2],inactive
same,outcome,[3],inactive
CCCCCCCCCC(=O)O,outcome,[4],inactive
N#CSCSc1nc2ccccc2s1,AC50,[5],4.46 µM (active)
COc1cc(C(=O)NC2CCN(C)CC2)ccc1Nc1ncc2c(n1)N(C1CCCC1)CC(F)(F)C(=O)N2C,outcome,[6],inactive
CC[C@H](c1ccc(O)cc1)[C@@H](CC)c1ccc(O)cc1,outcome,[7],inactive
COc1cc(-c2nc(NC(=O)c3cc4cc(C)cc(C)c4n3CC(=O)O)sc2CCC2CCCCC2)c(OC)cc1Cl,AC50,[8],7.75 µM (active)
c1ccc2[nH]c(-c3cscn3)nc2c1,outcome,PPP2CA (gene 5515),inactive
OCCC(F)(F)C(F)(F)C(F)(F)C(F)(F)C(F)(F)C(F)(F)C(F)(F)C(F)(F)F,outcome,[9],inactive
